# Calls of active or inactive are those of the source. Rule for the calls: active = hit-call score of the fitted dose curve at least 0.9, where 1 is the maximum; inactive = score below 0.9.
# Test: APR_HepG2_P-H2AX_24hr: Apredica 24-hour HepG2 Assay for H2AX Phosphorylation (AID 2282920)
# Conditions: high-content imaging, actives raise or lower the signal
# Procedure: APR_HepG2_24hr is a cell-based, multiplexed-readout assay that uses HepG2, a human liver cell line, with measurements taken at 24 hours after chemical dosing in a 384-well plate.APR_HepG2_P-H2AX_24hr is one of 10 assay component(s) measured or calculated from the APR_HepG2_24hr assay. It is designed to make measurements of dna content, a form of viability reporter, as detected with fluorescence intensity signals by HCS Fluorescent Imaging technology.Data from the assay component APR_HepG2_P-H2AX_24hr was analyzed into 1 assay endpoint. This assay endpoint, APR_HepG2_P-H2AX_24hr, was analyzed with bidirectional fitting relative to DMSO as the negative control and baseline of activity. Using a type of viability reporter, measures of protein for gain or loss-of-signal activity can be used to understand the signaling at the pathway-level as they relate to the gene . Furthermore, this assay endpoint can be referred to as a primary readout, because this assay has produced multiple assay endpoints where this one serves a signaling function. To generalize the intended target to other relatable targets, this assay endpoint is annotated to the dna binding intended target family, where the subfamily is cellular response to DNA damage stimulus.
# Cells were treated with dimethyl sulfoxide (DMSO) as a solvent control at a final concentration of 0.5% v/v or with compounds in DMSO with a resulting final DMSO concentration of 0.5% v/v. Compound treatment was done at concentrations of 0.39, 0.78, 1.56, 3.12, 6.24, 12.5, 25, 50, 100, and 200 uM in duplicate on each plate. Cells were treated with compounds for 1, 24, or 72 hr. Carbonyl […] m-chloro-phenylhydrazone (CCCP) and taxol were used as positive controls for mitochondrial function and cytoskeletal stability, respectively; DMSO served as the negative control for this experiment. Cells were fixed by the direct addition of 50 uL formaldehyde in Hank's Balanced Salt Solution (HBSS) to a final concentration of 3.7%. After incubation in the fixation medium for 30 min at room temperature (293-298 K), cells were rinsed twice with HBSS and treated with cell permeabilization buffer (16 uL of 0.5% Triton X-100) for 10 min at room temperature (293-298 K) before labeling. For mitochondrial membrane potential and mitochondrial measurements, pre-fixed cells were incubated with 50 uL of MitoTracker Red CMXRos (Invitrogen) at a concentration of 250 nM for 30 min before fixation. In the remaining cases, post-fixed cells were labeled by incubation with a multiplexed mixture of primary antibodies in HBSS for 60 min at room temperature (293-298 K) to detect immunoreactivity of c-Jun (1:500), phospho-histone H3 (1:100), phospho-histone H2A.x (1:200), p53 (1:400), alpha-tubulin (1:200) and Hoechst 33342 (2 ug/mL). Cells were labeled for multiplexed imaging on two separate plates: a) Hoechst 33342, MitoTracker Red, phospho-histone H3, and alpha-tubulin, and b) Hoechst 33342, phospho-histone H2A.x, and c-Jun. A final rinse with HBSS (50 uL) was performed before analysis. The primary and secondary antibodies for the proteins were phospho-histone H3 (rabbit anti-phospho-histone H3 and FITC-donkey anti-rabbit IgG), phospho-histone H2A.x (mouse anti-phospho-histone H2A.x and FITC-donkey anti-mouse IgG), c-Jun (rabbit anti-phospho-c-Jun and Cy3-donkey anti-rabbit IgG), p53 (sheep anti-p53 and Cy5-donkey anti-sheep IgG), alpha-tubulin (mouse anti-alpha-tubulin and Cy5-donkey anti-mouse IgG). These antibodies are available as the CellCiphr HepG2 assay kit (Millipore).Digital images of each well were captured using a Cellomics ArrayScan VTI (Thermo Scientific Cellomics) (0.8 NA objective, 0.63x optical coupler, and XF-93 filter set) at 20x magnification. The images were acquired using the autofocus feature of the ArrayScan instrument, which entails the following steps. First, the camera focuses on channel 1 (Hoechst 33342), where nuclei are identified. Second, a Z offset of 1 um is used for capturing mitochondria (MitoTracker Red). […]
Compound,outcome,AC50
Nc1nc(N)c2nc(CNc3ccc(C(=O)N[C@@H](CCC(=O)O)C(=O)O)cc3)cnc2n1,inactive,–
NCC1(Cc2noc(=O)[nH]2)CCCCC1,inactive,–
CC(C)(C)c1cc(O)c(C(C)(C)C)cc1O,–,79.4 µM (active)
Cc1ccc(C)c(C)c1,inactive,–
CCCCCCC(=O)OCC,inactive,–
Cc1ccc(N(C)C)cc1,inactive,–
CCOC(=O)CCC(=O)OCC,inactive,–
Nc1ccccc1N,–,45.8 µM (active)
c1cc(-c2ccncc2)ccn1,inactive,–
Cc1ccc2ncccc2c1,inactive,–
Cc1cccc(C)c1O,inactive,–
NS(=O)(=O)c1cc2c(cc1Cl)NCNS2(=O)=O,inactive,–
CCCCN(CCCC)CCCC,inactive,–
CCCCCCCCCCCC(=O)OC,inactive,–
CNC(=O)[C@H]1O[C@@H](n2cnc3c(NCc4cc(Cl)ccc4OCc4cc(C)no4)ncnc32)[C@H](O)[C@@H]1N,inactive,–
CC1(C)NC(=O)NC1=O,inactive,–
Cc1cccc([N+](=O)[O-])c1C,inactive,–
COc1ccc2c(c1)c(CC(=O)O)c(C)n2C(=O)c1ccc(Cl)cc1,inactive,–
COc1cc(-c2nc(NC(=O)c3cc4cc(C)cc(C)c4n3CC(=O)O)sc2CCC2CCCCC2)c(OC)cc1Cl,–,38.9 µM (active)
O=c1[nH]cc(F)c(=O)[nH]1,inactive,–

Compound,outcome,AC50
CCc1c(C(=O)NN2CCCCC2)nn(-c2ccc(Cl)cc2Cl)c1-c1ccc(Br)cc1,–,70.4 µM (active)
O=C(N[C@@H](Cc1ccccc1)[C@@H](O)C(=O)N1C[C@@H](O)[C@@H](O)C1)c1cc2cc(Cl)ccc2[nH]1,inactive,–
COCCOC[C@H](CC1(C(=O)NC2CCC(C(=O)O)CC2)CCCC1)C(=O)Oc1ccc2c(c1)CCC2 (stereo not given in full),inactive,–
O=C(OCCCCCOC(=O)c1ccccc1)c1ccccc1,inactive,–
COc1ccc(S(=O)(=O)N2C(=O)[C@@](c3ccccc3OC)(N3C[C@H](O)C[C@H]3C(=O)N(C)C)c3cc(Cl)ccc32)c(OC)c1,–,68.2 µM (active)
Cc1ccc(C(C)C)c(O)c1,inactive,–
COc1cc(C=O)ccc1O,inactive,–
CNCc1cc(F)ccc1Oc1ccc(Cl)c(Cl)c1,–,74.4 µM (active)
CC(=O)OCCOCCOCCOC(C)=O,inactive,–
COc1cc(S(=O)(=O)O)c(C)cc1N=Nc1c(O)ccc2cc(S(=O)(=O)O)ccc12,inactive,–
CCCc1cc(=O)[nH]c(=S)[nH]1,inactive,–
Cc1nc(-c2ccc3c(c2)CCN(CCC2CCC(NC(=O)/C=C/c4ccc(F)cc4)CC2)CC3)no1 (stereo not given),inactive,–
O=C(O)Cc1ccccc1Nc1c(Cl)cccc1Cl,inactive,–
CC=Cc1ccc(O)c(OC)c1,inactive,–
FC(F)(F)C(F)(F)C(F)(F)C(F)(F)C(F)(F)C(F)(F)CCI,inactive,–
NC(=O)Cn1c(=O)cc(CCN2CCN(c3nccc4sccc34)CC2)c2ccc(F)cc21,inactive,–
Oc1ccc2c(c1)OC[C@@H](N1CCC(O)(c3ccc(F)cc3)CC1)[C@H]2O,inactive,–
CCCCCCCCCCCCCCCCCC(=O)O,inactive,–
COc1cc(/C=C/C(=O)CC(=O)/C=C/c2ccc(O)c(OC)c2)ccc1O,–,76.1 µM (active)
Cc1ccccc1Cl,inactive,–

# — PubChem BioAssay (EPA / NIEHS)
